High-throughput results: PubChem, SRMLSC
Autofluor 339: intrinsic fluorescence of library compounds, ex339/em460 – biochemical, MLSMR library, data from DPM-DC assay, artefact control, profiling panel; 65,000 compounds, 5.5% hits; fluorescence fold increase at 10 µM; compound autofluorescence, ex339/em460 nm, NADH buffer; hits give high values; 1 = no-compound wells, NADH background;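 active = at 10 µM, mean starting fluorescence two-fold or more over control wells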;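 note: signal is the first read of a kinetic run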
NADH enzymes: inhibitors of PK/LDH coupling enzymes, profiling panel, artefact control, biochemical, MLSMR library | coupled PK/LDH NADH assays, four targets | IC50, µM (highest dose often 10 µM), for the others: top-dose inhibition | 65,000 compounds, 0.02% hits | AID 774, 2007;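 active = single-dose screening hits from any of four coupled enzyme assays that gave an IC50 when retested across doses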;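 note: the DPM-DC format reads NADH fluorescence rather than 340 nm absorbance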
Spn MK inh: S. pneumoniae MK inhibitors, primary screen, biochemical, PK/LDH-coupled NADH absorbance | purified MK, PK/LDH-coupled NADH absorbance 340 nm | inhibition, % at 10 µM | 65,000 compounds, 0.48% hits | AID 555, 2006;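 active = ranked among the strongest by inhibition in the single 10 µM screen, a fixed top-ranked set picked for dose follow-up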
PMK inhibit: S. pneumoniae PMK inhibitors, primary screen, biochemical, mevalonate pathway, pilot trial included. 65,000 compounds, 0.49% hits. AID 539, 2006. inhibition, % at 10 µM. purified PMK, PK/LDH-coupled NADH absorbance 340 nm;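 active = top-ranked compounds by inhibition in the single 10 µM screen, taking a fixed number of the strongest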;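 note: 0% = full reaction with DMSO carrier and 100% = background rate without enzyme reaction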
Abs 340nm: compound light absorbance at 340 nm, profiling panel, artefact control, biochemical, MLSMR library, data from PS, PMK, MK assays; compound absorbance at 340 nm, fold over control; fold change at 10 µM; 65,000 tested, under 10 active;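 active = at 10 µM dose, initial 340 nm absorbance at least 2 fold that of control wells; inactive = change under 2 fold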;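 note: initial absorbance extrapolated from kinetic A340 decline of NADH oxidation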
DPM-DC inhibit: S. pneumoniae DPM-DC inhibitors, primary screen, biochemical, PK/LDH-coupled NADH fluorescence; diphosphomevalonate decarboxylase (Streptococcus pneumoniae D39); purified DPM-DC; calls only at 10 µM; 65,000 compounds, 0.49% hits; AID 556, 2006;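 active = the 320 compounds with the highest percent inhibition in the single-dose primary screen, excluding strongly autofluorescent ones, cut at about 32% in these data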;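 note: kinetic rate of NADH fluorescence loss reporting ADP formed by the decarboxylase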
An asterisk follows results filed as active. Sampled rows, rich in hits. Any-hit rate of the full collection: about 6.3%.

What do the screens show for `CCOC(=O)CC1C(=O)NCCN1C(=O)c1cc2c(=O)n3ccccc3nc2s1` (configuration not stated)?
Autofluor 339: 2.08*; NADH enzymes: 2.0%; Spn MK inh: 2.0; PMK inhibit: 2.0; Abs 340nm: 1.16

What do the screens show for `CCOc1ccc2[nH]c3c(N4CCN(c5ccccn5)CC4)ncnc3c2c1`?
Autofluor 339: 2.67*; NADH enzymes: 3.0%; Spn MK inh: 6.0; PMK inhibit: 2.0; Abs 340nm: 1.01; DPM-DC inhibit: inactive

How did CC(C)(C)c1csc(NC(=O)c2cccs2)n1 do in these assays?
Autofluor 339: 1.17; NADH enzymes: 2.0%; Spn MK inh: 5.0; PMK inhibit: 0.0; Abs 340nm: 1.09; DPM-DC inhibit: inactive

What do the screens show for `Cc1nc2c(ccc3nc(NC(=O)c4ccc5c(c4)OCCO5)sc32)s1`?
Autofluor 339: 2.38*; NADH enzymes: 12.0%; Spn MK inh: 11.0; PMK inhibit: 13.0; Abs 340nm: 1.01; DPM-DC inhibit: inactive

What do the screens show for `CCOc1ccc(CCNC(=O)C2CCCN(c3nn4c(=O)cc(C)nc4s3)C2)cc1` (configuration not stated)?
Autofluor 339: 1.05; NADH enzymes: 7.0%; Spn MK inh: 0.0; PMK inhibit: 22.0; Abs 340nm: 1.02; DPM-DC inhibit: inactive

How did COc1cccc2c(=O)c(C(=O)NCc3cccs3)c[nH]c12 do in these assays?
Autofluor 339: 3.73*; NADH enzymes: 9.0%; Spn MK inh: 4.0; PMK inhibit: 14.0; Abs 340nm: 1.06

Results for CCC(C)NC(=O)c1cnn2c(C)c3c(nc12)CCCC3 (configuration not stated) ?
Autofluor 339: 4.9*; NADH enzymes: 11.0%; Spn MK inh: 0.0; PMK inhibit: 21.0; Abs 340nm: 1.01

What do the screens show for `N#Cc1c(-c2ccco2)nc(NCC2CCCO2)[nH]c1=O` (configuration not stated)?
Autofluor 339: 1.09; NADH enzymes: 9.0%; Spn MK inh: 13.0; PMK inhibit: 7.0; Abs 340nm: 1.11; DPM-DC inhibit: inactive

Results for COc1ccc(CNC(=O)C(C)N(Cc2ccco2)C(=O)c2snc(C(N)=O)c2N)cc1 (configuration not stated) ?
Autofluor 339: 2.24*; NADH enzymes: 13.0%; Spn MK inh: 12.0; PMK inhibit: 13.0; Abs 340nm: 1.01; DPM-DC inhibit: inactive

How did C(=N\C(/N=C/c1ccco1)c1ccco1)/c1ccco1 do in these assays?
Autofluor 339: 2.05*; NADH enzymes: 3.0%; Spn MK inh: 0.0; PMK inhibit: 0.0; Abs 340nm: 1.03; DPM-DC inhibit: inactive

What do the screens show for `CC(=O)N(Cc1ccco1)C1(C(=O)NC2CCCCC2)CCCCC1`?
Autofluor 339: 1.16; NADH enzymes: 5.0%; Spn MK inh: 8.0; PMK inhibit: 6.0; Abs 340nm: 1.03; DPM-DC inhibit: inactive

Results for NC(=O)c1oc2ccccc2c1NC(=O)c1ccco1 ?
Autofluor 339: 1.07; NADH enzymes: 1.0%; Spn MK inh: 3.0; PMK inhibit: 0.0; Abs 340nm: 1.05; DPM-DC inhibit: inactive

Results for CCNc1nc(NCc2ccccc2)nc(Oc2ccc(=O)[nH]n2)n1 ?
Autofluor 339: 2.63*; NADH enzymes: 4.0%; Spn MK inh: 7.0; PMK inhibit: 4.0; Abs 340nm: 1.03; DPM-DC inhibit: inactive

Results for O=C1CC(c2ccc(F)cc2)Cc2nc(N3CCN(c4ccccc4)CC3)ncc21 (configuration not stated) ?
Autofluor 339: 1.24; NADH enzymes: 2.0%; Spn MK inh: 4.0; PMK inhibit: 2.0; Abs 340nm: 1.03; DPM-DC inhibit: inactive

Results for Cc1sc2ncnc(NCC(c3ccco3)N(C)C)c2c1C (configuration not stated) ?
Autofluor 339: 1.13; NADH enzymes: 29.0%; Spn MK inh: 56.0*; PMK inhibit: 30.0*; Abs 340nm: 1.07; DPM-DC inhibit: inactive

How did COc1ccc(CCNS(=O)(=O)c2ccc3c(c2)OCCO3)cc1OC do in these assays?
Autofluor 339: 1.02; NADH enzymes: 0.0%; Spn MK inh: 1.0; PMK inhibit: 0.0; Abs 340nm: 1.02; DPM-DC inhibit: inactive
